Data as given in the supplement of paper PMC7411054.
Where a name gives a salt, the structure may show the parent alone.

Assays:
Test in all cases: phenotypically active (imaging signature differs from DMSO and reproducible) at any of 0.3-9 uM (binary (1 = active, 0 = inactive)); higher = active
Details in all cases: treatment time: 24 h
[1] = system: A549-ACTB-RAB5A
Outline: (§1)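 Each of fifteen gene-edited A549, HepG2 and WPMY1 reporter lines, marked with BFP for segmentation and GFP and RFP/FusionRed, was treated in four wells at 0.3, 1, 3 or 9 µM for 24 h prior to live imaging. Normalisation of per-well live-cell features used solvent control wells. Deviation needed ≥3 of 4 wells beyond the 95th percentile of control Euclidean distances, and reproducibility needed a median replicate Pearson correlation above the 95th percentile of non-replicates. Both were required for phenotypic activity.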

[2] = system: A549-CANX-COX4
Outline: as §1

[3] = system: A549-GM130-SQSTM1
Outline: as §1

[4] = system: A549-TP53BP1-CLTA
Outline: as §1

[5] = system: A549-TUBA1B-RELA
Outline: as §1

[6] = system: HepG2-ACTB-RAB5A
Outline: as §1

[7] = system: HepG2-CANX-COX4
Outline: as §1

[8] = system: HepG2-GM130-SQSTM1
Outline: as §1

[9] = system: HepG2-TP53BP1-CLTA
Outline: as §1

[10] = system: HepG2-TUBA1B-RELA
Outline: as §1

[11] = system: WPMY1-ACTB-RAB5A
Outline: as §1

[12] = system: WPMY1-CANX-COX4
Outline: as §1

[13] = system: WPMY1-GM130-SQSTM1
Outline: as §1

[14] = system: WPMY1-TP53BP1-CLTA
Outline: as §1

[15] = system: WPMY1-TUBA1B-RELA
Outline: as §1

Measured: phenotypically active

CCCCCCOc1cc2c(cc1N(C)c1ncc(C(=O)O)cn1)C(C)(C)CCC2(C)C
inactive: [1] 0 | [2] 0 | [3] 0 | [4] 0 | [5] 0 | [6] 0 | [7] 0 | [8] 0 | [9] 0 | [10] 0 | [11] 0 | [12] 0 | [13] 0 | [14] 0 | [15] 0

CN1CC(=O)N2[C@H](c3ccc4c(c3)OCO4)c3[nH]c4ccccc4c3C[C@@H]2C1=O [tadalafil]
inactive: [1] 0 | [2] 0 | [3] 0 | [4] 0 | [5] 0 | [6] 0 | [7] 0 | [8] 0 | [9] 0 | [10] 0 | [11] 0 | [12] 0 | [13] 0 | [14] 0 | [15] 0

C[N+](C)(CCCCCC[N+](C)(C)CCCN1C(=O)c2ccccc2C1=O)CCCN1C(=O)c2ccccc2C1=O [W-84 dibromide]
inactive: [1] 0 | [2] 0 | [3] 0 | [4] 0 | [5] 0 | [6] 0 | [7] 0 | [8] 0 | [9] 0 | [10] 0 | [11] 0 | [12] 0 | [13] 0 | [14] 0 | [15] 0

CC[C@H]1OC(=O)[C@H](C)[C@@H](O[C@H]2C[C@@](C)(OC)[C@@H](O)[C@H](C)O2)[C@H](C)[C@@H](O[C@@H]2O[C@H](C)C[C@H](N(C)C)[C@H]2O)[C@](C)(O)C[C@@H](C)C(=O)[C@H](C)[C@@H](O)[C@]1(C)O [Erythromycin]
inactive: [1] 0 | [2] 0 | [3] 0 | [4] 0 | [5] 0 | [6] 0 | [7] 0 | [8] 0 | [9] 0 | [10] 0 | [11] 0 | [12] 0 | [13] 0 | [14] 0 | [15] 0

COC(=O)C1CC23C=CCN4CCC5(c6ccccc6NC15[C@H]2C)C43 (stereo not given in full) [Vindolinine dichlorhydrate]
inactive: [1] 0 | [2] 0 | [3] 0 | [4] 0 | [5] 0 | [6] 0 | [7] 0 | [8] 0 | [9] 0 | [10] 0 | [11] 0 | [12] 0 | [13] 0 | [14] 0 | [15] 0

CC(C)(C)NC[C@H](O)c1ccc(O)c(CO)c1 [levalbuterol]
inactive: [1] 0 | [2] 0 | [3] 0 | [4] 0 | [5] 0 | [6] 0 | [7] 0 | [8] 0 | [9] 0 | [10] 0 | [11] 0 | [12] 0 | [13] 0 | [14] 0 | [15] 0

CCC1(C)OC(=O)N(C)C1=O (stereo not given) [paramethadione]
inactive: [1] 0 | [2] 0 | [3] 0 | [4] 0 | [5] 0 | [6] 0 | [7] 0 | [8] 0 | [9] 0 | [10] 0 | [11] 0 | [12] 0 | [13] 0 | [14] 0 | [15] 0

Nc1ccc(C(=O)O)c(O)c1 [aminosalicylate]
inactive: [1] 0 | [2] 0 | [3] 0 | [4] 0 | [5] 0 | [6] 0 | [7] 0 | [8] 0 | [9] 0 | [10] 0 | [11] 0 | [12] 0 | [13] 0 | [14] 0 | [15] 0

CN(CCOc1ccc(C[C@H](Nc2ccccc2C(=O)c2ccccc2)C(=O)O)cc1)c1ccccn1 [GW 1929 hydrochloride]
inactive: [1] 0 | [2] 0 | [3] 0 | [4] 0 | [5] 0 | [6] 0 | [7] 0 | [8] 0 | [9] 0 | [10] 0 | [11] 0 | [12] 0 | [13] 0 | [14] 0 | [15] 0

CC[N+](CC)(CC)CCOc1cccc(OCC[N+](CC)(CC)CC)c1OCC[N+](CC)(CC)CC [gallamine-triethiodide]
inactive: [1] 0 | [2] 0 | [3] 0 | [4] 0 | [5] 0 | [6] 0 | [7] 0 | [8] 0 | [9] 0 | [10] 0 | [11] 0 | [12] 0 | [13] 0 | [14] 0 | [15] 0

Cc1ccc(-c2c(-c3nn(C)c4ncnc(N5CC[C@H](N6CCCCC6)C5)c34)cnn2C)cc1
inactive: [1] 0 | [2] 0 | [3] 0 | [4] 0 | [5] 0 | [6] 0 | [7] 0 | [8] 0 | [9] 0 | [10] 0 | [11] 0 | [12] 0 | [13] 0 | [14] 0 | [15] 0

CCCCc1nc(Cl)c(CO)n1Cc1ccc(-c2ccccc2-c2nnn[nH]2)cc1 [losartan]
inactive: [1] 0 | [2] 0 | [3] 0 | [4] 0 | [5] 0 | [6] 0 | [7] 0 | [8] 0 | [9] 0 | [10] 0 | [11] 0 | [12] 0 | [13] 0 | [14] 0 | [15] 0

NC(=O)C(c1ccccc1)(c1ccc(F)cc1)c1ccc(F)cc1 [senicapoc]
inactive: [1] 0 | [2] 0 | [3] 0 | [4] 0 | [5] 0 | [6] 0 | [7] 0 | [8] 0 | [9] 0 | [10] 0 | [11] 0 | [12] 0 | [13] 0 | [14] 0 | [15] 0

C[C@](N)(Cc1ccc(O)c(O)c1)C(=O)O [methyldopa]
inactive: [1] 0 | [2] 0 | [3] 0 | [4] 0 | [5] 0 | [6] 0 | [7] 0 | [8] 0 | [9] 0 | [10] 0 | [11] 0 | [12] 0 | [13] 0 | [14] 0 | [15] 0

O=C(NC(CO)C(O)c1ccc([N+](=O)[O-])cc1)C(Cl)Cl (stereo not given) [Chloramphenicol]
inactive: [1] 0 | [2] 0 | [3] 0 | [4] 0 | [5] 0 | [6] 0 | [7] 0 | [8] 0 | [9] 0 | [10] 0 | [11] 0 | [12] 0 | [13] 0 | [14] 0 | [15] 0

COc1ccc(CN(CCN(C)C)c2ccccn2)cc1 [mepyramine]
inactive: [1] 0 | [2] 0 | [3] 0 | [4] 0 | [5] 0 | [6] 0 | [7] 0 | [8] 0 | [9] 0 | [10] 0 | [11] 0 | [12] 0 | [13] 0 | [14] 0 | [15] 0

COc1ccccc1OCC(O)COC(N)=O (stereo not given) [methocarbamol]
inactive: [1] 0 | [2] 0 | [3] 0 | [4] 0 | [5] 0 | [6] 0 | [7] 0 | [8] 0 | [9] 0 | [10] 0 | [11] 0 | [12] 0 | [13] 0 | [14] 0 | [15] 0

Nc1ncnc2c1c(-c1ccc(Cl)cc1)nn2-c1cccc(-c2cnnn2Cc2cccc(-c3ccccc3)c2)c1
inactive: [1] 0 | [2] 0 | [3] 0 | [4] 0 | [5] 0 | [6] 0 | [7] 0 | [8] 0 | [9] 0 | [10] 0 | [11] 0 | [12] 0 | [13] 0 | [14] 0 | [15] 0

CC(=O)c1ccc(S(=O)(=O)NC(=O)NC2CCCCC2)cc1 [acetohexamide]
inactive: [1] 0 | [2] 0 | [3] 0 | [4] 0 | [5] 0 | [6] 0 | [7] 0 | [8] 0 | [9] 0 | [10] 0 | [11] 0 | [12] 0 | [13] 0 | [14] 0 | [15] 0

Cc1ccc2ccc(C(Nc3ccccc3)c3ccccc3)c(O)c2n1 (stereo not given)
inactive: [1] 0 | [2] 0 | [3] 0 | [4] 0 | [5] 0 | [6] 0 | [7] 0 | [8] 0 | [9] 0 | [10] 0 | [11] 0 | [12] 0 | [13] 0 | [14] 0 | [15] 0

C/C=C(/C(=C/C)c1ccc(O)cc1)c1ccc(O)cc1 [dienestrol]
inactive: [1] 0 | [2] 0 | [3] 0 | [4] 0 | [5] 0 | [6] 0 | [7] 0 | [8] 0 | [9] 0 | [10] 0 | [11] 0 | [12] 0 | [13] 0 | [14] 0 | [15] 0

CN(N=O)C(=O)N[C@@H](C=O)[C@@H](O)[C@H](O)[C@H](O)CO.CN(N=O)C(=O)N[C@H]1C(O)O[C@H](CO)[C@@H](O)[C@@H]1O [streptozotocin]
inactive: [1] 0 | [2] 0 | [3] 0 | [4] 0 | [5] 0 | [6] 0 | [7] 0 | [8] 0 | [9] 0 | [10] 0 | [11] 0 | [12] 0 | [13] 0 | [14] 0 | [15] 0

COP(=O)(OC)OC(c1ccc(Cl)cc1)P(=O)(OC)OC (stereo not given)
inactive: [1] 0 | [2] 0 | [3] 0 | [4] 0 | [5] 0 | [6] 0 | [7] 0 | [8] 0 | [9] 0 | [10] 0 | [11] 0 | [12] 0 | [13] 0 | [14] 0 | [15] 0
